Screen size: about 360,000 compounds; about 2,600 (0.72%) were called active.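 How the source made its calls: active means inhibition above its plate's cutoff, the mean inhibition of sample wells plus 3 SD (cut at about 27% in these data); inactive means the rest.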 Shown is part of a subset that was picked to be rich in actives.
biological target: Muscarinic acetylcholine receptor M4 (Homo sapiens) (UniProt P08173); test: human M4 muscarinic receptor antagonists, primary screen, CHO cells, Fluo-8 calcium fluorescence (AID 624125); settings: CHO-hM4 cells, ACh EC80, Fluo-8 calcium fluorescence; at 3 µM; hits give high values;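 further: 0% = acetylcholine EC80 with DMSO and 100% = DMSO without agonist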
Sequence (P08173 whole entry, looked up): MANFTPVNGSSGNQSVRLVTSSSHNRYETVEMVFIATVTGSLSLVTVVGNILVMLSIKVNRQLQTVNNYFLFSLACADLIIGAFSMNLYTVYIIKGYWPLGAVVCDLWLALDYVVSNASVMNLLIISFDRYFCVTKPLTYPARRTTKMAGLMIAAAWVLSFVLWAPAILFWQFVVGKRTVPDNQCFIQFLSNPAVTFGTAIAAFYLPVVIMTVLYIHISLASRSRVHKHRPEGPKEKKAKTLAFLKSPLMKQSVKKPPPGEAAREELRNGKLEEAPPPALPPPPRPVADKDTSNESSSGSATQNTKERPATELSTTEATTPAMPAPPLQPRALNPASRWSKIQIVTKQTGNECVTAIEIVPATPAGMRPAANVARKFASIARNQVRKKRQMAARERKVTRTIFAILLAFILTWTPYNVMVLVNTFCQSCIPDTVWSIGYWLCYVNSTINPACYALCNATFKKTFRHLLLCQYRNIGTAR

Row | SMILES | inhibition
1 | Cc1ccc(CN2CCN(Cc3ccc(OCCO)cc3)CC2CCO)o1 (stereo unspecified) | 2.78% (inactive)
2 | Cn1c(-c2ccc(C(=O)c3ccccc3)s2)nc2ccccc21 | 1.58% (inactive)
3 | Cc1cc(=O)n2nc(N3CCCC3C(=O)NCCCN3CC(C)CC(C)C3)sc2n1 (stereo unspecified) | -11.3% (inactive)
4 | CCCn1nc(C(=O)N2CCCc3ccccc32)c2ccccc2c1=O | 3.11% (inactive)
5 | CCc1nc2c(OCc3ccc(Cl)cc3Cl)cccn2c1N(C)C(=O)C(C)C | -17.6% (inactive)
6 | CCC1C=C(c2ccccc2)C=CN=C1N(CC)CC (stereo unspecified) | 35% (active)
7 | CSc1ccc(S(=O)(=O)N2CCC(C(=O)NCc3ccncc3)CC2)cc1 | -10.4% (inactive)
8 | O=C(NCCCc1ccccc1)c1cc(COc2c(F)cccc2F)on1 | -4.04% (inactive)
9 | Cc1c(Cl)cccc1NC(=O)CSc1ccc(-c2cccnc2)nn1 | 4.65% (inactive)
10 | O=C(c1ccccc1)C(O)(CN1CCCCC1)c1ccccc1 (stereo unspecified) | 5.71% (inactive)
11 | O=C1C(=O)N(CCCO)C(c2ccccc2)/C1=C(\O)c1ccc(Br)cc1 (stereo unspecified) | 3.51% (inactive)
12 | Cc1ccc(S(=O)(=O)N(Cc2ccc(Cl)cc2)c2ccccc2C(=O)NCc2cccnc2)cc1 | 2.37% (inactive)
13 | O=C(C1CCN(CC2CCCCC2)CC1)N1CCCC1 | -6.1% (inactive)
14 | Cc1cccc(CS(=O)(=O)c2ncc(Cl)c(C(=O)Nc3ccc(F)cc3)n2)c1 | 33.5% (active)
15 | CN(CC(=O)Nc1ccc(F)cc1)CC(=O)Nc1ccc(Cl)c(S(=O)(=O)N2CCOCC2)c1 | -7.68% (inactive)
16 | CCn1c2ccccc2c2cc(NC(=S)N3CCOCC3)ccc21 | 3.52% (inactive)
17 | COc1ccc(C(c2nnnn2Cc2cccs2)N2CCN(c3ccccc3)CC2)cc1OC (stereo unspecified) | -1.13% (inactive)
18 | NC(=O)C1(N2CCCC2)CCN(Cc2ccccc2)CC1 | -8.47% (inactive)
19 | CN(Cc1ccc(F)cc1Cl)S(=O)(=O)c1cccs1 | -1.2% (inactive)
20 | CN1CCN(S(=O)(=O)c2cccc(C(=O)N3CCc4ccccc43)c2)CC1 | 3.72% (inactive)
21 | Cc1ccc(S(=O)(=O)/N=C2\C=C(NS(=O)(=O)c3ccc(C)cc3)C(=O)c3ccccc32)cc1 | 4.16% (inactive)
22 | CC(=O)N1CCCc2cc(S(=O)(=O)N3CCCC(C(=O)N4CCN(c5cccc(Cl)c5)CC4)C3)ccc21 (stereo unspecified) | 43.8% (active)
23 | CC(C)N1CCC(N2CCN(Cc3cccnc3)CC2CCO)CC1 (stereo unspecified) | -8.19% (inactive)

Row | SMILES | inhibition
24 | O=C(Nn1cnc2ccccc2c1=O)c1ccc(F)cc1Cl | 0.01% (inactive)
25 | Nc1c(C(=O)Nc2ccc3c(c2)OCCO3)nnn1Cc1ccccc1 | 1.65% (inactive)
26 | O=[N+]([O-])/C=C/c1ccc2c(ccn2Cc2ccccc2)c1 | 51% (active)
27 | O=C(NC(Cc1ccc(O)cc1)C(=O)O)/C(=C/c1ccccc1)NC(=O)c1ccccc1 (stereo unspecified) | 0.71% (inactive)
28 | COc1ccc([C@H]2C[C@@H](n3cc(COC(=O)c4ccccc4)nn3)[C@H](O)CN2C(=O)c2cccs2)cc1 | -7.8% (inactive)
29 | CCC(C(=O)Nc1ccc(C(C)C)cc1)c1ccccc1 (stereo unspecified) | 23.7% (inactive)
30 | Cc1cccc2c1N(CCOc1ccccc1)C(=O)C2=O | -0.73% (inactive)
31 | CCCCNC(=O)CSc1nc2ccc(NC(=O)CSc3nnc(N)s3)cc2s1 | 4.39% (inactive)
32 | C/C(=N\NS(=O)(=O)c1ccc(Cl)cc1)c1ccc(NC(=O)c2ccco2)cc1 | 7.91% (inactive)
33 | CCOC(=O)CCCCCC(=O)Nc1ccc2c(c1)CC(=O)N([C@@H](C)CO)C[C@H](C)[C@@H](CN(C)Cc1ccccc1)O2 | -3.74% (inactive)
34 | C=CCC1(CC=C)CCCN1C(=O)c1cc(COc2ccc(-n3cncn3)cc2)on1 | 28.6% (active)
35 | Cc1ccc(C(C)C)cc1OCCN1CCCC1 | 9.89% (inactive)
36 | CC(C)(O)C#Cc1ncc(C(F)(F)F)cc1Cl | 3.84% (inactive)
37 | CC(=O)NC(C(=O)NCC(N)=O)C(C)C (stereo unspecified) | -7.93% (inactive)
38 | CC(C)(C)C(=O)COC(=O)c1cc(S(=O)(=O)N2CCCCC2)ccc1N1CCOCC1 | -6.6% (inactive)
39 | c1ccc2c(c1)OCC(CNc1ncnc3nc[nH]c13)O2 (stereo unspecified) | 65.3% (active)
40 | Fc1ccccc1CNC(=S)Nc1ccc(Cl)cc1 | 4.18% (inactive)
41 | COc1ccc(C(=O)NC2CCCc3c2cnn3-c2cccc(C)c2C)c(OC)n1 (stereo unspecified) | 30.6% (active)
42 | Cc1cc(Cl)ccc1C(=O)C1CCCN(C(=O)CCN2CCCO2)C1 (stereo unspecified) | 4.93% (inactive)
43 | Cn1nc(C(F)(F)F)c(C(=O)Nc2cccc(C(F)(F)F)c2)c1SCc1ccc(Cl)cc1 | 33.8% (active)
44 | Cc1ccc(S(=O)(=O)NC[C@H]2O[C@@H](n3cnc4c(N)ncnc43)[C@H](O)[C@@H]2O)s1 | -5.46% (inactive)
45 | COC(=O)c1cccc(-n2[nH]nnc2=S)c1 | 2.86% (inactive)
46 | O=C(Nc1ccc(Cl)c(C(F)(F)F)c1)C1Cc2c(-c3ccccc3Oc3ccccc3)ccnc2O1 (stereo unspecified) | 6.27% (inactive)

Row | SMILES | inhibition
47 | Cc1sc2c(c1C)c(=O)n(-c1ccccc1)c(=O)n2CC(=O)NCC1CCCO1 (stereo unspecified) | 27.2% (active)
48 | Fc1cccc(Cc2c(-c3ccc(Cl)cc3)nc3ccc(Cl)cn23)c1 | -24.1% (inactive)
49 | COc1ccc(CC2(CO)CCN(Cc3cnn(C)c3)CC2)cc1 | -5.66% (inactive)
50 | Cc1nc(N)c(Br)c(C)c1Br | -2.18% (inactive)
51 | CSc1nc2nc(-c3cccc(C(F)(F)F)c3)ccn2n1 | -1.52% (inactive)
52 | CCCCN(C)c1ccc([N+](=O)[O-])cc1 | 12.1% (inactive)
53 | CN(CC1CCCN(CCc2cccc(C(F)(F)F)c2)C1)C(=O)c1ccc2nc[nH]c2c1 (stereo unspecified) | 41% (active)
54 | CC1CCc2sc(C(=O)N/N=C/C3CCCCC3)cc2C1 (stereo unspecified) | -5.14% (inactive)
55 | CCCOCC(O)CC(CC)C(=O)NNC(=S)Nc1ccccc1 (stereo unspecified) | -8.64% (inactive)
56 | COc1ccc(C(CCN(Cc2ccc(OC)c(OC)c2)C(=O)CCl)c2ccccc2)cc1 (stereo unspecified) | -0.52% (inactive)
57 | COc1cc(NC(=O)COC(=O)CSc2ccc3ccccc3c2)c(C)cc1[N+](=O)[O-] | -8.64% (inactive)
58 | O=[N+]([O-])c1ccc(CN2CC(N3CC=CC3)CS2(=O)=O)cc1 (stereo unspecified) | -1.16% (inactive)
59 | COc1ccc(CN2CCCC(C(=O)c3ccc(Cl)cc3)C2)cc1Cn1cncn1 (stereo unspecified) | 38.6% (active)
60 | COc1ccc(COC(=O)c2n[nH]c3ccccc23)cc1F | 3.64% (inactive)
61 | CN1/C(=C\C=C2\N=C(c3ccc(F)cc3)OC2=O)C(C)(C)c2ccccc21 | 50.7% (active)
62 | CCC(Sc1nncn1C)C(=O)Nc1nnc(-c2ccc(Cl)cc2)s1 (stereo unspecified) | -32.3% (inactive)
63 | CC(C)Cc1cc(C(=O)NCCc2ccccc2)no1 | 101% (active)
64 | COc1cccc(CNn2cn[nH]c2=S)c1OCc1ccccc1 | -1.76% (inactive)
65 | Cn1cccc1C(=O)N1CCc2ccccc2C1 | 10.4% (inactive)
66 | CCN(CC(=O)Nc1ccccc1OC)C(=O)CC1CC2CCC1C2 (stereo unspecified) | 0.94% (inactive)
67 | CC(C)NC(=O)C1(C)CCCCN1Cc1cccc(C(F)(F)F)c1 (stereo unspecified) | -7.19% (inactive)
68 | NS(=O)(=O)c1ccc(CCNC(=O)c2ccc([N+](=O)[O-])cc2[N+](=O)[O-])cc1 | 5.77% (inactive)
69 | C[C@H](NC(=O)c1nc[nH]c1C(=O)NCC(=O)OC(C)(C)C)C(=O)OCc1ccccc1 | 17.7% (inactive)

Row | SMILES | inhibition
70 | CC(=O)NC(c1cccc(F)c1)c1nc(-c2cccc(F)c2)cs1 (stereo unspecified) | -12% (inactive)
71 | COc1cccc2c1OCC(CN1CCN(C3CCCCC3)C(CCO)C1)=C2 (stereo unspecified) | 26.6% (active)
72 | CC1=NN(c2cccc(Cl)c2)C(=O)C12CC(C)=C(C)CS2 (stereo unspecified) | -0.34% (inactive)
73 | O=C(CSc1ccc([N+](=O)[O-])cn1)Nc1ccc(N2CCOCC2)cc1 | -3.21% (inactive)
74 | COC(=O)c1sccc1NC(=O)CC1C(=O)NCCN1C(=O)Nc1ccc(F)cc1F (stereo unspecified) | -7.71% (inactive)
75 | COc1ccc(CN2CCCC(C(=O)N3CCCCC3)C2)cc1 (stereo unspecified) | 1.76% (inactive)
76 | CCc1ccc(CN(C)C(C)C(=O)Nc2ccc(S(=O)(=O)N3CCCC3)cc2)cc1 (stereo unspecified) | 26.6% (active)
77 | Cc1ccc(S(=O)(=O)N2CCN(C(=O)COC(=O)CNC(=O)c3ccc(C(C)(C)C)cc3)CC2)c(C)c1 | 1.62% (inactive)
78 | O=C(C[C@H]1C/C=C\C[C@@H](NC(=O)OCC2c3ccccc3-c3ccccc32)C(=O)O[C@@H](c2ccccc2)CNC1=O)N[C@H](CO)Cc1ccccc1 | -3.13% (inactive)
79 | O=C(CC1Oc2ccccc2NC1=O)NCCCN1CCN(Cc2ccccc2)CC1 (stereo unspecified) | -1.94% (inactive)
80 | Cc1n[nH]c(=O)c2c(NC(=O)CSc3cc(Cl)ccc3Cl)oc(C)c12 | -3.66% (inactive)
81 | COc1cc(C(=O)NCc2ccc(-n3cccc3)cc2)cc(OC)c1OC | 9.05% (inactive)
82 | Cc1cccc(NC(=O)c2nc(S(=O)(=O)Cc3ccccc3)ncc2Cl)c1 | 51.3% (active)
83 | O=C(O)C(c1cccs1)C1(O)CCCCC1 (stereo unspecified) | 5.22% (inactive)
84 | C=CC[C@@H](CC(=O)N[C@@H](CO)Cc1ccccc1)C(=O)NCCOC(=O)[C@@H](CC=C)CC(=O)OC(C)(C)C | -5.01% (inactive)
85 | Nc1nc(NCc2ccccc2)n(-c2ccccc2)n1 | -15.7% (inactive)
86 | COc1ccc(C)cc1NC(=O)C(OC(=O)c1cccc(S(=O)(=O)N(C)c2ccccc2)c1)c1ccccc1 (stereo unspecified) | 5.12% (inactive)
87 | CN(CCO)C(=O)c1nc[nH]c1C(=O)N(C)Cc1ccccc1 | -23.3% (inactive)
88 | CCCN(CCc1ccccc1)C1CCc2c(O)cccc2C1 (stereo unspecified) | 50.8% (active)
89 | NC(=O)c1cc(S(=O)(=O)NCCCc2ccco2)cs1 | 3.61% (inactive)
90 | CN=C1C=C/C(=N/N=c2\ccn(O)cc2C)C=C1C | 11.9% (inactive)
91 | CCOC(=O)C(CC)Sc1ncnc2c1nnn2-c1ccc(F)cc1 (stereo unspecified) | -1.34% (inactive)
